Source: PubChem BioAssay AID1159580 (chemical genetic matrix, 2015)
Out of some 5,500 compounds screened, about 2,000 (36%) were called active. Another 18% or so got no clear call; they are omitted. Cut-off read from the data, not from the text of the source: active = normalized growth mostly below about 0.91 (no sharp cut-off); inconclusive = no clear call, values can overlap the other calls; inactive = mostly above about 0.92. This is one part of the list.

Experiment: chemical genetic growth profiling, strain panel (AID 1159580);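 note: tested at 20 µM; growth read once vehicle control cultures reached saturation at 30 °C; 1 = growth at the plate median or of vehicle wells; lower values mean less growth of the strain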
Settings: growth OD
[1] = S. cerevisiae deletion strains, locus YDL101C, strain DUN1, hits give low values
[2] = S. cerevisiae deletion strains, locus YHR030C, strain SLT2, hits give low values
[3] = S. cerevisiae deletion strains, locus YAL013W, strain DEP1, hits give low values
[4] = S. cerevisiae deletion strains, locus YBR229C, strain ROT2, hits give low values
[5] = S. cerevisiae deletion strains, locus YCL061C, strain MRC1, hits give low values
[6] = S. cerevisiae deletion strains, locus YDR150W, strain NUM1, hits give low values
[7] = S. cerevisiae deletion strains, locus YEL061C, strain CIN8, hits give low values
[8] = S. cerevisiae deletion strains, locus YGR078C, strain PAC10, hits give low values
[9] = S. cerevisiae deletion strains, locus YHR087W, strain rtc3, hits give low values
[10] = S. cerevisiae deletion strains, locus YJR043C, strain POL32, hits give low values
[11] = S. cerevisiae deletion strains, locus YLR039C, strain RIC1, hits give low values
[12] = S. cerevisiae deletion strains, locus YLR058C, strain SHM2 (second series), hits give low values
[13] = S. cerevisiae deletion strains, locus YLR085C, strain ARP6, hits give low values
[14] = S. cerevisiae deletion strains, locus YLR262C, strain YPT6, hits give low values
[15] = S. cerevisiae deletion strains, locus YML094W, strain GIM5, hits give low values
[16] = S. cerevisiae deletion strains, locus YMR219W, strain ESC1, hits give low values
[17] = S. cerevisiae deletion strains, locus YMR263W, strain SAP30, hits give low values
[18] = S. cerevisiae deletion strains, locus YNL153C, strain GIM3, hits give low values
[19] = S. cerevisiae deletion strains, locus YNL298W, strain CLA4 (second series), hits give low values
[20] = S. cerevisiae deletion strains, locus YNL322C, strain KRE1, hits give low values
[21] = S. cerevisiae deletion strains, locus YNR030W, strain Alg12, hits give low values
[22] = S. cerevisiae deletion strains, locus YPL055C, strain LGE1, hits give low values
[23] = S. cerevisiae deletion strains, locus YPL241C, strain CIN2, hits give low values
[24] = S. cerevisiae deletion strains, locus YPR135W, strain CTF4, hits give low values
[25] = S. cerevisiae deletion strains, locus YJR075W, strain HOC1, hits give low values

Measured: normalized growth

CC(C)(C)c1cc(C(=O)NNc2cccc(Cl)c2)n(Cc2ccccc2)n1
inactive: S. cerevisiae deletion strains, locus YAR019C, strain CDC15, hits give low values 0.98 | S. cerevisiae deletion strains, locus YBL105C, strain PKC1, hits give low values 0.978 | S. cerevisiae deletion strains, locus YBR135W, strain CKS1, hits give low values 0.983 | S. cerevisiae deletion strains, locus YBR136W, strain MEC1, hits give low values 0.973 | S. cerevisiae deletion strains, locus YBR160W, strain CDC28, hits give low values 0.975 | S. cerevisiae deletion strains, locus YDL017W, strain CDC7, hits give low values 0.987 | S. cerevisiae deletion strains, locus YDL028C, strain MPS1, hits give low values 0.975 | [1] 0.955 | S. cerevisiae deletion strains, locus YDL108W, strain KIN28, hits give low values 0.978 | S. cerevisiae deletion strains, locus YDL132W, strain cdc53, hits give low values 0.969 | S. cerevisiae deletion strains, locus YDL214C, strain PRR2, hits give low values 0.917 | S. cerevisiae deletion strains, locus YDR052C, strain DBF4, hits give low values 0.976 | S. cerevisiae deletion strains, locus YDR054C, strain cdc34, hits give low values 0.979 | S. cerevisiae deletion strains, locus YDR226W, strain ADK1, hits give low values 0.985 | S. cerevisiae deletion strains, locus YDR477W, strain SNF1, hits give low values 0.923 | S. cerevisiae deletion strains, locus YER123W, strain YCK3, hits give low values 0.832 | S. cerevisiae deletion strains, locus YER133W, strain GLC7, hits give low values 0.926 | S. cerevisiae deletion strains, locus YFL009W, strain cdc4, hits give low values 0.992 | S. cerevisiae deletion strains, locus YFL029C, strain CAK1, hits give low values 0.939 | S. cerevisiae deletion strains, locus YFR003C, strain YPI1, hits give low values 0.99 | S. cerevisiae deletion strains, locus YFR019W, strain FAB1, hits give low values 0.911 | S. cerevisiae deletion strains, locus YFR028C, strain CDC14, hits give low values 0.974 | S. cerevisiae deletion strains, locus YGR040W, strain KSS1, hits give low values 0.906 | S. cerevisiae deletion strains, locus YGR052W, strain FMP48, hits give low values 0.922 | S. cerevisiae deletion strains, locus YGR092W, strain DBF2, hits give low values 0.822 | [2] 0.862 | S. cerevisiae deletion strains, locus YHR079C, strain IRE1, hits give low values 0.927 | S. cerevisiae deletion strains, locus YHR082C, strain KSP1, hits give low values 0.962 | S. cerevisiae deletion strains, locus YHR205W, strain SCH9, hits give low values 0.894 | S. cerevisiae deletion strains, locus YIL147C, strain SLN1, hits give low values 0.981 | S. cerevisiae deletion strains, locus YJL095W, strain BCK1, hits give low values 0.825 | S. cerevisiae deletion strains, locus YJL128C, strain PBS2, hits give low values 0.956 | S. cerevisiae deletion strains, locus YJL157C, strain FAR1, hits give low values 0.892 | S. cerevisiae deletion strains, locus YJR016C, strain ILV3, hits give low values 0.985 | S. cerevisiae deletion strains, locus YJR066W, strain TOR1 (second series), hits give low values 0.884 | S. cerevisiae deletion strains, locus YJR066W, strain TOR1, hits give low values 0.935 | S. cerevisiae deletion strains, locus YKL048C, strain ELM1, hits give low values 0.889 | S. cerevisiae deletion strains, locus YKL067W, strain YNK1, hits give low values 0.935 | S. cerevisiae deletion strains, locus YKL101W, strain HSL1, hits give low values 0.917 | S. cerevisiae deletion strains, locus YKL193C, strain SDS22, hits give low values 0.96 | S. cerevisiae deletion strains, locus YKL203C, strain TOR2, hits give low values 1.01 | S. cerevisiae deletion strains, locus YLR133W, strain CKI1, hits give low values 0.882 | S. cerevisiae deletion strains, locus YLR403W, strain SFP1, hits give low values 0.913 | S. cerevisiae deletion strains, locus YML070W, strain DAK1, hits give low values 0.887 | S. cerevisiae deletion strains, locus YMR001C, strain CDC5, hits give low values 0.975 | S. cerevisiae deletion strains, locus YMR205C, strain PFK2 (second series), hits give low values 0.923 | S. cerevisiae deletion strains, locus YMR277W, strain FCP1, hits give low values 0.988 | S. cerevisiae deletion strains, locus YNL006W, strain LST8, hits give low values 0.986 | S. cerevisiae deletion strains, locus YNL020C, strain ARK1, hits give low values 0.887 | S. cerevisiae deletion strains, locus YNL161W, strain CBK1, hits give low values 0.978 | S. cerevisiae deletion strains, locus YNL183C, strain NPR1, hits give low values 0.965 | S. cerevisiae deletion strains, locus YNL207W, strain RIO2, hits give low values 0.974 | S. cerevisiae deletion strains, locus YNL222W, strain SSU72, hits give low values 0.982 | S. cerevisiae deletion strains, locus YNL307C, strain MCK1 (second series), hits give low values 0.816 | S. cerevisiae deletion strains, locus YOL078W, strain AVO1, hits give low values 0.96 | S. cerevisiae deletion strains, locus YOL136C, strain PFK27, hits give low values 0.86 | S. cerevisiae deletion strains, locus YOR061W, strain CKA2, hits give low values 0.847 | S. cerevisiae deletion strains, locus YOR119C, strain RIO1, hits give low values 0.978 | S. cerevisiae deletion strains, locus YOR231W, strain MKK1, hits give low values 0.869 | S. cerevisiae deletion strains, locus YOR329C, strain SCD5, hits give low values 0.978 | S. cerevisiae deletion strains, locus YPL031C, strain PHO85, hits give low values 0.94 | S. cerevisiae deletion strains, locus YPL153C, strain RAD53, hits give low values 0.925 | S. cerevisiae deletion strains, locus YPL204W, strain HRR25, hits give low values 0.889 | S. cerevisiae deletion strains, locus YPL209C, strain IPL1, hits give low values 0.972 | S. cerevisiae deletion strains, locus YPL256C, strain CLN2, hits give low values 0.863 | S. cerevisiae deletion strains, locus YPR025C, strain CCL1, hits give low values 0.981 | S. cerevisiae deletion strains, locus YPR106W, strain ISR1, hits give low values 0.969 | S. cerevisiae deletion strains, locus YPR111W, strain DBF20, hits give low values 0.978 | S. cerevisiae deletion strains, strain NNK1, hits give low values 0.961 | S. cerevisiae deletion strains, strain TSCII, hits give low values 0.966
active: S. cerevisiae deletion strains, locus YLR113W, strain HOG1, hits give low values 0.787

Cc1cc(C)c(Cn2nc(C(C)(C)C)cc2C(=O)Nc2cccc(C(F)(F)F)c2)c(C)c1
inactive: [3] 0.991 | [4] 1.06 | [5] 0.99 | [1] 0.999 | [6] 1.16 | [7] 0.986 | [8] 0.998 | [2] 1.1 | [9] 0.999 | [10] 0.927 | [11] 1.02 | [12] 1 | [13] 1.01 | [14] 1.02 | [15] 1 | [16] 0.998 | [17] 0.988 | [18] 1 | [19] 1.02 | [20] 0.992 | [21] 0.994 | S. cerevisiae deletion strains, locus YOL006C, strain TOP1, hits give low values 1.06 | [22] 1.05 | [23] 0.995 | [24] 1.07 | S. cerevisiae strains, strain wild type, hits give low values 1

CC(C)(C)c1cc(C(=O)NNC(=O)c2cc(C(F)(F)F)cc(C(F)(F)F)c2)n(Cc2ccc(F)cc2)n1
inactive: [3] 0.979 | [4] 1.03 | [5] 1.04 | [1] 0.964 | [6] 1.01 | [7] 0.979 | [8] 1.01 | [2] 1 | [9] 0.994 | [10] 0.997 | [25] 1.08 | [11] 1.02 | [12] 1.04 | [13] 0.999 | [14] 1.02 | [15] 0.987 | [16] 1 | [17] 1.02 | [18] 1 | [19] 0.984 | [20] 0.99 | [21] 0.997 | [22] 0.976 | [23] 1.01 | [24] 0.927

CCN1CCCC1CNC(=O)c1cc(S(N)(=O)=O)ccc1OC (stereo not drawn)
inactive: [3] 0.972 | S. cerevisiae deletion strains, locus YAL040C, strain CLN3, hits give low values 0.955 | S. cerevisiae deletion strains, locus YCL061C, strain MRC1 (second series), hits give low values 0.984 | S. cerevisiae deletion strains, locus YDR363W, strain ESC2, hits give low values 0.962 | S. cerevisiae deletion strains, locus YER002W, strain NOP16, hits give low values 0.969 | [25] 0.973 | [17] 0.98 | S. cerevisiae deletion strains, locus YMR307W, strain GAS1, hits give low values 1.02 | [18] 1.02 | S. cerevisiae deletion strains, locus YNL175C, strain NOP13, hits give low values 0.978 | S. cerevisiae deletion strains, locus YNL197C, strain WHI3, hits give low values 0.977 | S. cerevisiae deletion strains, locus YNL224C, strain SQS1, hits give low values 0.992 | [20] 0.974 | S. cerevisiae deletion strains, locus YOR083W, strain WHI5 (second series), hits give low values 0.963 | [22] 0.993

CC(=O)Nc1ccc(S(=O)(=O)Nc2c(C)n(C)n(-c3ccccc3)c2=O)cc1
inactive: [3] 0.999 | [4] 0.947 | [5] 1.02 | [1] 1.04 | [6] 1.04 | [7] 0.995 | [8] 1.02 | [2] 1.11 | [9] 0.974 | [10] 1.02 | [25] 0.996 | S. cerevisiae deletion strains, locus YKL190W, strain CNB1, hits give low values 1.01 | [11] 1.02 | [12] 0.995 | [13] 0.999 | [14] 1 | [15] 1.01 | [16] 1.01 | [17] 1.01 | [18] 1.06 | [19] 1 | [20] 1.01 | [21] 1 | [22] 0.974 | [23] 0.987 | [24] 1.07
